This note sets out measurements from ChEMBL document CHEMBL3988442, “University of Dundee, Small-Polar-MMV Screening Library” (2021).

Out of some 48,000 compounds screened, about 13,000 (27%) showed an effect of 50% or more. The list shows a part of the results.

The subject of the test is Wolbachia pipientis. Briefly: Anti-Wolbachia Cell-Based Screen. The class given is functional. Set-up: scale not given: in the data most compounds retested in dose-response had high values. The conditions noted are these: 5 µM.
With `CN(Cc1cc(F)cc2cccnc12)CC1CCN(CCO)CC1`, the “Percent Effect” value stood at -1.587%. As for `COc1cc(C2(C(=O)NCC(=O)NC3CC3)CC2)ccc1C`, the “Percent Effect” value was 9.021%. For the compound `CCNc1nc(-c2cccnc2)c(-c2ccnc(N3CCCC3)n2)s1`, the “Percent Effect” value is reported as 59.83%. In the case of `Cc1ncc2c(n1)CN(Cc1nc(-c3ccco3)oc1C)CC2`, the “Percent Effect” value was 105%. For `O=C(c1ccsc1)N1C[C@@H]2C[C@@H](c3nnc(C4CC4)o3)O[C@@H]2C1`, the “Percent Effect” value is reported as 1.173%. On to `O=C(Cc1ccc2c(c1)CCO2)N1CCCC(n2cccn2)C1` (stereo not given), for which the “Percent Effect” value came to -1.485%. The value for `O=C(CNc1ccc(F)cc1OCC(F)(F)F)NCc1ccco1` was -21.13%. As to `c1ccc2sc(N3CCCN(c4ncnc5c4CCNC5)CC3)nc2c1`, the “Percent Effect” value is recorded as -7.795%. For the compound `CN(C)C(=O)Cn1ccc2cc(NC(=O)N3CCSCC3)ccc21`, the “Percent Effect” value was -2.006%. In the case of `O=C(c1ccccn1)N1CCC2(COc3ncccc3S(=O)(=O)N2)C1` (stereo not given), the “Percent Effect” value is reported as 107.8%. For the compound `COc1c(CNCC(O)c2ccc(C)cc2)c(C(C)C)nn1C` (stereo not given), the “Percent Effect” value turned out to be 85.73%. For `COc1ccccc1OCCN1CCCC(c2noc(C3CC3)n2)C1` (stereo not given) the value was -3.612%.

In the case of `CN(CC(=O)NC(C)(C)C)Cc1nc(-c2ccccc2)c[nH]1`, the “Percent Effect” value is recorded as -12.75%. Turning to `COC(=O)N1CCc2ccc(NC(=O)c3cn(C)nn3)cc2C1`, the “Percent Effect” value was 2.493%. On to `CCn1c(Cn2cncn2)nnc1C1CCN(C(=O)CCSC)CC1`, for which the “Percent Effect” value is 0.8054%. The value for `CCN1CCN(C(=O)CCc2c(C)noc2Cl)CC1` was 3.416%; that for `COc1ccc(N2CCN(C(=O)Cn3nc(C)c(C)c3C)C(C)C2)cc1` (stereo not given) was -0.23%; that for `Cc1ccsc1CN(C)C(=O)C1CCCN(C(N)=O)C1` (stereo not given) was 8.59%.

In the case of `CCCS(=O)(=O)NCc1cccnc1Oc1ccc(C)nc1`, the “Percent Effect” value is on record as -8.382%. For `CCC1=N[C@@]2(CC[C@@H]3CN(Cc4ccccc4C)C[C@@H]32)C(=O)N1C.O=C(O)C(F)(F)F`, the “Percent Effect” value was 114.6%. For the compound `COCCCNC(=O)CN(C)C1CCCN(c2cccnn2)C1` (stereo not given), the “Percent Effect” value was determined as 138.8%.

Regarding `CCc1nc(CN2CCOC(Cn3nc(C)nc3C)C2)no1` (stereo not given), the “Percent Effect” value is 5.512%. In the case of `CCN1CCN(CCC(=O)NC2CC(c3cccc(Cl)c3)C2)CC1` (stereo not given), the “Percent Effect” value is given as -7.949%. On to `COCCN1CCC2(CC1)COc1ccccc1S(=O)(=O)N(C)C2`, for which the “Percent Effect” value stood at 110%.

Take `CCn1nc(C)c2nnn(CC(=O)Nc3c(C)cccc3C)c(=O)c21`: the “Percent Effect” value amounted to 15.34%. Regarding `COCCNC(=O)[C@H]1C[C@@H]2CCN(c3ccccc3)C[C@H]2O1.O=C(O)C(F)(F)F`, the “Percent Effect” value amounted to 88.58%. Regarding `CS(=O)(=O)NC1CCN(C(=O)c2ccc3ccccc3c2)C1` (stereo not given), the “Percent Effect” value stood at -0.4422%. For `CC(C)N(CCNC(=O)c1n[nH]c2ccccc12)C(C)C` the value was 25.98%; for `O=C(c1cccnc1)N1Cc2ccccc2OCC1Cn1ccnc1` (stereo not given), 99.63%; for `COC(=O)CN(C(=O)c1ccoc1)c1cccc(F)c1`, 2.098%. As to `Cc1cccn2c(=O)cc(CSCC(=O)Nc3nnc(C(C)C)s3)nc12`, the “Percent Effect” value came out at 100.1%. On to `O=c1[nH]c(CN2CCOC(Cn3cccn3)C2)nc2ccccc12` (stereo not given), for which the “Percent Effect” value turned out to be 108.3%. For the compound `O=C(O)C(F)(F)F.c1nc2c(c(-c3ccsc3)n1)CCN(Cc1ccoc1)CC2`, the “Percent Effect” value is reported as -2.066%. Take `CNC(=O)c1ccc(CN2CCC(N(C)Cc3noc(C)n3)C2)cc1` (stereo not given): the “Percent Effect” value is 12.29%. For the compound `COc1ccc2c(c1)nc1n2[C@@H](CNCc2nccs2)COC1`, the “Percent Effect” value amounted to 4.423%. In the case of `NC(=O)N1CCCC(C(=O)NCc2ccccc2OC(F)(F)F)C1` (stereo not given), the “Percent Effect” value is listed as 21.92%. For `Cc1nc(CN2CCCC(NCc3cnn(C)c3)C2)no1` (stereo not given), the “Percent Effect” value amounted to 104.5%. In the case of `Cc1csc(N(C)C(=O)C2CC(=O)N(c3ccccc3Cl)C2)n1` (stereo not given), the “Percent Effect” value is listed as 9.936%. As for `Cn1ncc(N2CCOC(CCNC(=O)NC(C)(C)C)C2)cc1=O` (stereo not given), the “Percent Effect” value was found to be 101.8%. As to `Cc1oc(-c2ccco2)nc1CC(=O)N1CCC(CCO)C1` (stereo not given), the “Percent Effect” value was 7.972%.

As to `O=C(c1ccc[nH]1)N1CCN(Cc2ccncc2)c2ncccc2C1`, the “Percent Effect” value is 105%. Turning to `CN(C)C1(CNC(=O)C2CCCN2Cc2ccc(F)cc2)CCOCC1` (stereo not given), the “Percent Effect” value worked out at -14.73%.

As for `COc1cc(C)c(CNC(C)c2nc(C)cs2)cc1OC` (stereo not given), the “Percent Effect” value was -0.3291%.

Turning to `CC(C)N1[C@H](Cn2cncn2)C[C@@H]2CN(Cc3nccn3C)CC[C@@H]21.O=C(O)C(F)(F)F.O=C(O)C(F)(F)F.O=C(O)C(F)(F)F`, the “Percent Effect” value was 2.762%.

For the compound `CN(C)Cc1cc(C2CCCCN2S(=O)(=O)c2cccc(Cl)c2)nn1C.Cl` (stereo not given), the “Percent Effect” value was determined as 167.4%. For the compound `CN(C)C(C(=O)N1CCC(N2CCSCC2)CC1)c1ccccc1F` (stereo not given), the “Percent Effect” value is recorded as 11.01%. As for `CN(C)CC1CSCCCN1S(=O)(=O)Cc1ccc(C(F)(F)F)cc1` (stereo not given), the “Percent Effect” value was -4.653%.

For `Cn1ccnc1C1c2nc[nH]c2CCN1Cc1cccnc1` (stereo not given), the “Percent Effect” value is given as 3.917%. `O=C(Cn1nc2ccccc2n1)N1CCCC(O)(CO)C1` (stereo not given): the “Percent Effect” value was -10.36%.

In the case of `COCCN(Cc1ccc(F)cc1Cl)C(=O)c1cccc[n+]1[O-]`, the “Percent Effect” value is listed as -30.73%. `COc1cccc(NC(=O)N(CCO)C2CCc3ccccc32)c1` (stereo not given): the “Percent Effect” value is -4.61%.

As for `N#Cc1cccnc1N1CCN(C(=O)CCC(=O)c2cccs2)CC1`, the “Percent Effect” value is on record as 2.306%. The value for `O=C(c1ccc2cc[nH]c2c1)N1CCC(Nc2cccnn2)CC1` was 107.6%; that for `CC(=O)c1cn(CC(=O)N2CCC(O)(CO)CC2)c2ccccc12` was -13.61%.

In the case of `CC(C)(C)OC(=O)NCCC(=O)N(CCC#N)Cc1ccco1`, the “Percent Effect” value is listed as 11.1%.

Take `O=C(c1cnns1)N1CCN(Cc2ccc(F)cc2Cl)CC1`: the “Percent Effect” value is reported as 11.32%. On to `CCc1c(C)nc2cc(C3CCN(Cc4ccncc4C)C3)nn2c1O` (stereo not given), for which the “Percent Effect” value is given as 81.51%. With `O=C(c1ccc(CN2CCCC2)cc1)N1CCCC(n2cccn2)C1` (stereo not given), the “Percent Effect” value is on record as 0.6704%. On to `O=C(O)C(F)(F)F.O=C(O)C(F)(F)F.c1cnc(N2CC[C@@H](N3CCOCC3)[C@@H]2Cc2ccncc2)nc1`, for which the “Percent Effect” value is given as -7.245%. Turning to `COCC(Nc1ncnc2sc(C(=O)O)c(C)c12)c1ccnn1C` (stereo not given), the “Percent Effect” value is reported as 6.074%. For `Cc1cccc(CN2CCc3c(CNC(=O)CC#N)nn(C)c3C2)n1.O=C(O)C(F)(F)F` the value was -9.631%; for `COCCn1ccc2c(C(=O)Nc3nc4c(s3)CCC4)cccc21`, 149.9%; for `Cc1nc(C(=O)N2CCCC2c2c(C)nn(C)c2C)ccc1C#N` (stereo not given), -5.29%. The value for `CCSCc1nc(O)c2nnn(C3CCN(Cc4ccoc4)CC3)c2n1` was 124.7%; that for `O=C(O)C(F)(F)F.O=C(c1ccno1)N1CCO[C@@H]2CC(COCc3ccccn3)C[C@H]21` (stereo not given in full) was 99.5%; that for `O=C(Nc1ccc(F)cc1F)NC1(CO)CCOCC1` was -12.95%. For `O=C(NC1CC1)[C@@H]1CCO[C@@H]2CCN(CC3CCC3)C[C@H]21.O=C(O)C(F)(F)F` the value was -19.72%; for `Cc1nnc(CN(C)C2CCN(c3cccc(-c4cscn4)c3)CC2)o1`, -15.24%; for `COc1ccc(C(C)NC(=O)Nc2nnc(C)s2)cc1OC` (stereo not given), 6.701%. On to `Cc1ccc(N2CCCC(N(C)Cc3ccccn3)C2)nn1` (stereo not given), for which the “Percent Effect” value is reported as 1.725%. As for `Cc1cc(CN2CCOC(CN(C)c3cccnn3)C2)no1` (stereo not given), the “Percent Effect” value was determined as -1.412%. As for `Cc1cnn(C2CCCN(C(=O)CCc3nccs3)C2)c1` (stereo not given), the “Percent Effect” value is listed as -0.76%.

For `Cc1cc(N2CCC(N(C)C(=O)Nc3ccccc3)CC2)nc(C)n1`, the “Percent Effect” value is recorded as 1.821%. As to `COC(=O)COc1cccc(NS(=O)(=O)c2cc(C(=O)O)cs2)c1`, the “Percent Effect” value is 15.7%. For `CC(C)Cc1cc(C(=O)NCC2CCCN(c3ccccn3)C2)on1` (stereo not given), the “Percent Effect” value came to 8.718%. Turning to `c1cnn(CC2CN(CCCOc3ccc4c(c3)OCO4)CCO2)c1` (stereo not given), the “Percent Effect” value was 1.566%.

As to `CC(C)CNC(=O)c1nc2c(s1)CCN(C(=O)c1cccnc1)CC2`, the “Percent Effect” value is given as -3.468%.

Turning to `F[C@@H]1CN(Cc2cccnc2)C[C@@H]1OCc1nc2ccccc2[nH]1`, the “Percent Effect” value is listed as 10.94%.

For the compound `Clc1ccccc1-c1nc(CNCCn2cccn2)cs1`, the “Percent Effect” value is on record as -5.873%. On to `Cn1c2c(c(=O)n1C)CN(C(=O)c1ccco1)CCC2`, for which the “Percent Effect” value is 0.5105%. On to `CCc1nccn1C1CCCN(C(=O)c2ccn(C)c(=O)c2)C1` (stereo not given), for which the “Percent Effect” value is -5.694%. The value for `N#Cc1ccc(N2CCC3(CC2)COCCN3Cc2cccnc2)cc1.O=C(O)C(F)(F)F` was -19.62%; that for `O=C(NC1CC1)c1cc2c(s1)CCN2C(=O)C1CC1` was 91.55%; that for `Cc1cc(=O)n2ncnc2n1CC(O)c1cc(Cl)ccc1Cl` (stereo not given) was -47.28%.

Regarding `CN(CCN1CCN(c2ccccc2)CC1)C(=O)Nc1ccccn1`, the “Percent Effect” value is reported as -17.55%. As for `Cc1cccc(C(=O)N2C[C@@H]3COC[C@@H](CC(=O)N4CCCC4)[C@@H]3C2)n1.O=C(O)C(F)(F)F`, the “Percent Effect” value was 117.6%. For `Cc1cnn(C2CCCN(C(=O)c3cc(-c4ccccc4C)n[nH]3)C2)c1` (stereo not given) the value was -3.414%; for `Cc1cnccc1-c1cnn(CCNC(=O)c2cccnc2)c1C1CC1.Cl`, 156.9%; for `Cn1cc(CN2CCC(F)(F)C3(CCN(c4cccnc4)C3)C2)cn1.O=C(O)C(F)(F)F.O=C(O)C(F)(F)F` (stereo not given), 116.7%.

Consider `COc1ccc(CC(=O)N2CCC(c3nncn3C)CC2)cc1F`, for which the “Percent Effect” value was -9.824%.

For `CS(=O)(=O)Cc1nc(CCc2ccccc2)nn1-c1ccccn1`, the “Percent Effect” value was -12.46%. Turning to `Cc1ccccc1CN(CC(=O)O)C(=O)COCC1CC1`, the “Percent Effect” value is -13.15%.

On to `Cc1cccc(SC2CCN(C(=O)CCCS(N)(=O)=O)CC2)c1`, for which the “Percent Effect” value is recorded as 79.05%. Take `Cc1ccc(S(=O)(=O)NC(=O)COc2cccc(C#N)c2)c(C)c1`: the “Percent Effect” value was found to be 41.14%. Regarding `c1ccc(C2CCCCN2Cc2nc(-c3cnccn3)no2)nc1` (stereo not given), the “Percent Effect” value is 12.62%.

With `CCC(=O)c1ccc(OCC(=O)N2CCNCC2C(=O)NC2CC2)cc1` (stereo not given), the “Percent Effect” value was -8.081%. The value for `Fc1cccc(CN2CCOC3(COCCN(CC4CC4)C3)C2)c1.O=C(O)C(F)(F)F.O=C(O)C(F)(F)F` (stereo not given) was 100.6%; that for `CN(C)C1CCC2(CCN(Cc3nccn3C)CC2)c2ccccc21.O=C(O)C(F)(F)F.O=C(O)C(F)(F)F` (stereo not given) was 100.5%; that for `CCc1cc(O)n2nc(C3CCN(C(=O)c4ccncc4)CC3)cc2n1` was 121.2%. For `CC(=O)N1CCC(N2CC[C@H](c3nc4cc(C)ccc4o3)C2)CC1` the value was -0.1678%.
